Assay results: the supplement of paper PMC11732987, “Enantioselective OTUD7B fragment discovery through chemoproteomics screening and high-throughput optimisation” (Communications Chemistry, 2025)

Assays:
Assay in all cases: log2 ratio of Biotin-Ahx-Ub-VS probe labelling (fragment/DMSO); higher = less target engagement (more negative = stronger competition), active = hit call of the paper (q ≤ 0.05, log2 ratio ≤ -1)
Settings in all cases: compound concentration: 200 uM; treatment time: 3 h
[1] = target: USP34 (UniProt Q70CQ2)
Chain of USP34 (Q70CQ2 whole entry, the tested form may be a part): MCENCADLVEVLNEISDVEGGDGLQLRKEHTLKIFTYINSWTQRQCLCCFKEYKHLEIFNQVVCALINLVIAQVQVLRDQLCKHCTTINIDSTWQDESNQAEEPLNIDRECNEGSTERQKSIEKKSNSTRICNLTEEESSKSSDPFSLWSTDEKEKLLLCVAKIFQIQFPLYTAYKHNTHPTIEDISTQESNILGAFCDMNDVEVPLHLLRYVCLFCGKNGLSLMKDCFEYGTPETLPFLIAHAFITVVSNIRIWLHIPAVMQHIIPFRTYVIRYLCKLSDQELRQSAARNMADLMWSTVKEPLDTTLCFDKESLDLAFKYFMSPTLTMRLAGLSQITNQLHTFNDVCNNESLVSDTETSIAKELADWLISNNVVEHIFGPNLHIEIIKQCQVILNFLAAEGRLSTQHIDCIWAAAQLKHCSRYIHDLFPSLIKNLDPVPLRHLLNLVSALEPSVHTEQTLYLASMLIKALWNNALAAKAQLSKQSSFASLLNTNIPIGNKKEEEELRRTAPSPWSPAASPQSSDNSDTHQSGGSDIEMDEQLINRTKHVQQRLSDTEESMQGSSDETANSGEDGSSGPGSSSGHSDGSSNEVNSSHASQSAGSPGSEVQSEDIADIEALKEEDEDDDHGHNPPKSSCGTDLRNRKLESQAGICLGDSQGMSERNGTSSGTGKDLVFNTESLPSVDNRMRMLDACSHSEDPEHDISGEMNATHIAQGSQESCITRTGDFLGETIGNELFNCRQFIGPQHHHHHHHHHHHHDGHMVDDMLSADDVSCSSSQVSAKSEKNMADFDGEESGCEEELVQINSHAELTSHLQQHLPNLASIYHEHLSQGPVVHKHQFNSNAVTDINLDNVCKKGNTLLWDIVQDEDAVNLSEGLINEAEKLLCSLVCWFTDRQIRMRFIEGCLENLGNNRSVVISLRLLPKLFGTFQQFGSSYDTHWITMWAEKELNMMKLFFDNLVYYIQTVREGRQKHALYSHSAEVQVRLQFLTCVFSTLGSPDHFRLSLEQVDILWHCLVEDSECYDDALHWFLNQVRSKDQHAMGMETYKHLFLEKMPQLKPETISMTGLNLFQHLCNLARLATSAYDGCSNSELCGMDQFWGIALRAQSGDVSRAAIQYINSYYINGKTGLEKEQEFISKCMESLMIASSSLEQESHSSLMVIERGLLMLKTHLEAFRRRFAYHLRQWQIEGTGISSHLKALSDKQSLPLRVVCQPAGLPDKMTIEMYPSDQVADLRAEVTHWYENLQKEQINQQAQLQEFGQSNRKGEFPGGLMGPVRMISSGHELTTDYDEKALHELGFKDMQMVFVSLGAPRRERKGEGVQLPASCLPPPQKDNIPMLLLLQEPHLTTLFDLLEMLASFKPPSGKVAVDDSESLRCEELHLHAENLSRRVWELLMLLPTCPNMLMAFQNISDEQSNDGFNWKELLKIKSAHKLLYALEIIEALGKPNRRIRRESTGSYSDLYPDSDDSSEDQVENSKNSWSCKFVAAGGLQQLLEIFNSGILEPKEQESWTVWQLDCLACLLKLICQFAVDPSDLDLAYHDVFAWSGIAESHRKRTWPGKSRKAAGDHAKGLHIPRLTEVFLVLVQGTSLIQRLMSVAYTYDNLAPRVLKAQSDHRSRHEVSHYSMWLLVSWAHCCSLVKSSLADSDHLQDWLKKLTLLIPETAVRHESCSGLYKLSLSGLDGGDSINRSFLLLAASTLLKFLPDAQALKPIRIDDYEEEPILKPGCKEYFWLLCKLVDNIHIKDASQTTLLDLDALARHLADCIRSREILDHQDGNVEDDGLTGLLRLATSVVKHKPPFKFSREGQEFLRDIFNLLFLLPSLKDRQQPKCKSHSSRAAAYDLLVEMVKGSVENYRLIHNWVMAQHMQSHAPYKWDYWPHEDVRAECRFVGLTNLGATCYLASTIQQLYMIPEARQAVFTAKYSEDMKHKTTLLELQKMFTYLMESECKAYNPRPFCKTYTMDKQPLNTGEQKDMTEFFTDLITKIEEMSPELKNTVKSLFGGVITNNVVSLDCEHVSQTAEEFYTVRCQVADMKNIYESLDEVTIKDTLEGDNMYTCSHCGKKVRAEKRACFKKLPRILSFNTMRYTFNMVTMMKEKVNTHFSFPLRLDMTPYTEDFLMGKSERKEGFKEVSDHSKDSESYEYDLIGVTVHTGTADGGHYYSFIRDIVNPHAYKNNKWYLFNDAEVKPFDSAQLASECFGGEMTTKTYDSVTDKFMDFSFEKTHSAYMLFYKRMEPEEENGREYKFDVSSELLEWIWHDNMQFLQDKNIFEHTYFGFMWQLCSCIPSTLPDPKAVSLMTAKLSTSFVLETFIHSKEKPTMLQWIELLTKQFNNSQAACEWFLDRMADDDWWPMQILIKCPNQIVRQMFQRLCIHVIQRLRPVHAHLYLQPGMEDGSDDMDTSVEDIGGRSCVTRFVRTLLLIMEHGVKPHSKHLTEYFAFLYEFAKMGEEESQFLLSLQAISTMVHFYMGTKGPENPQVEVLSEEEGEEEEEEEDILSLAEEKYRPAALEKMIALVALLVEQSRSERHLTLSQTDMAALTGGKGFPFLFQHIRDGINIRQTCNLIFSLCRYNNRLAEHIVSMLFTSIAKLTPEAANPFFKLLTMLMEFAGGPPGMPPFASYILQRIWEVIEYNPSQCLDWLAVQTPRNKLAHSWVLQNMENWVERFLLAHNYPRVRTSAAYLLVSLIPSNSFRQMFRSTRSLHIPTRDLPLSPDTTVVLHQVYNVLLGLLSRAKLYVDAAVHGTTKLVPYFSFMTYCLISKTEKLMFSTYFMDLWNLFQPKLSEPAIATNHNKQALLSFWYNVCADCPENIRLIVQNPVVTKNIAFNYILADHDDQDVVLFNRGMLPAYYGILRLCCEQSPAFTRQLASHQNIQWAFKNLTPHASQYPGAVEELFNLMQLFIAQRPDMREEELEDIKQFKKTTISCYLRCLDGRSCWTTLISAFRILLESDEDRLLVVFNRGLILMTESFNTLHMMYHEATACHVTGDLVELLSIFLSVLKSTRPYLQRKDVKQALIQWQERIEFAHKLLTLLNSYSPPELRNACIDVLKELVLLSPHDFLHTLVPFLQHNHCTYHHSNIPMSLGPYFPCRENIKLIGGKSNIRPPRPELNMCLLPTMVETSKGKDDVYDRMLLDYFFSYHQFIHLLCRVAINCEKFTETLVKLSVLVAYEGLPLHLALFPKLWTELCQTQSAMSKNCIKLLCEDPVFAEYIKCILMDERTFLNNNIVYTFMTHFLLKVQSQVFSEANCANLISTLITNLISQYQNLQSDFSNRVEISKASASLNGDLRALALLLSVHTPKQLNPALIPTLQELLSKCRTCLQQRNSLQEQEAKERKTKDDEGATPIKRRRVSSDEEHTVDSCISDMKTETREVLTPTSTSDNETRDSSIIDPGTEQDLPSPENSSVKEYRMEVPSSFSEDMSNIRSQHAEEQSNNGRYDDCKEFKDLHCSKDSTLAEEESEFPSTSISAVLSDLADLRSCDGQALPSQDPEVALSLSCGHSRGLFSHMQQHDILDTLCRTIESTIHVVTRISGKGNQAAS
Summary of the method: (§1)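 Global-median-normalised Spectronaut label-free quantities were compared by unpaired t-test, and values are average log2 ratios of fragment over vehicle. Only proteins with ≥2 unique peptides were used. HEK293T lysate (495 µg per sample) was treated in triplicate with fragment at 200 µM or vehicle for 3 h and then with Biotin-Ahx-Ub-VS at 0.5 µM final for 1 h. Labelled DUBs were then NeutrAvidin-enriched, digested with LysC and trypsin, and run by diaPASEF LC-MS/MS.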

[2] = target: T1, USP36 (UniProt Q9P275)
T1 sequence (whole entry): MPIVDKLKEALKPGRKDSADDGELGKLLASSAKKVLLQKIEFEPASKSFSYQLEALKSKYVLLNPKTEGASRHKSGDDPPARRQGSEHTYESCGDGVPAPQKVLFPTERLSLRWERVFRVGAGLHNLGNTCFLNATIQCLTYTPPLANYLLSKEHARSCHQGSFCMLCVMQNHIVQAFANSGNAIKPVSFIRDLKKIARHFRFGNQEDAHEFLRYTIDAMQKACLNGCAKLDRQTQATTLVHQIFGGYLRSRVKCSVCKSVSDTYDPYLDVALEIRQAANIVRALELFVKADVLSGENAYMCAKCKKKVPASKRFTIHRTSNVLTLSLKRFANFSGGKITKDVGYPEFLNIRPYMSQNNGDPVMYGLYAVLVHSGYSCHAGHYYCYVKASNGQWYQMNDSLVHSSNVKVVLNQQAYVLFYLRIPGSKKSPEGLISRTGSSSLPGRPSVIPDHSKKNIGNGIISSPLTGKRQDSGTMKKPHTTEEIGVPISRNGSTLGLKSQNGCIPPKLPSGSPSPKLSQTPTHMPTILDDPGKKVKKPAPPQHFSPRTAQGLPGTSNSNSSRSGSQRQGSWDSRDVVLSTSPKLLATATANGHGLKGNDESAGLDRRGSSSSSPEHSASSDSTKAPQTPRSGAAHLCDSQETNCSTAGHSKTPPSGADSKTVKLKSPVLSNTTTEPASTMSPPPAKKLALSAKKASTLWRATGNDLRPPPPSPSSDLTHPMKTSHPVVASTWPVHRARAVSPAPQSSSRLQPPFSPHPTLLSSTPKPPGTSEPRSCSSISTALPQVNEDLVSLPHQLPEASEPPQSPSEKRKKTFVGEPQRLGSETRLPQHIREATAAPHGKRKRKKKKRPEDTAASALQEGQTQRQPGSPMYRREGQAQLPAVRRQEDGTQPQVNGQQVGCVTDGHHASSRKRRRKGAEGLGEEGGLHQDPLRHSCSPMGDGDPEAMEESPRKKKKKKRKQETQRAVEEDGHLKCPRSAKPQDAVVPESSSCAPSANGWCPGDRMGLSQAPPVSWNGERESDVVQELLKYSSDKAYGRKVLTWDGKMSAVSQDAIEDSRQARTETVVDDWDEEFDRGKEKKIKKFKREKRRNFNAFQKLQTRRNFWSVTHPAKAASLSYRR
Summary of the method: as §1

[3] = target: T2, USP38 (UniProt Q8NB14)
T2 sequence (whole entry): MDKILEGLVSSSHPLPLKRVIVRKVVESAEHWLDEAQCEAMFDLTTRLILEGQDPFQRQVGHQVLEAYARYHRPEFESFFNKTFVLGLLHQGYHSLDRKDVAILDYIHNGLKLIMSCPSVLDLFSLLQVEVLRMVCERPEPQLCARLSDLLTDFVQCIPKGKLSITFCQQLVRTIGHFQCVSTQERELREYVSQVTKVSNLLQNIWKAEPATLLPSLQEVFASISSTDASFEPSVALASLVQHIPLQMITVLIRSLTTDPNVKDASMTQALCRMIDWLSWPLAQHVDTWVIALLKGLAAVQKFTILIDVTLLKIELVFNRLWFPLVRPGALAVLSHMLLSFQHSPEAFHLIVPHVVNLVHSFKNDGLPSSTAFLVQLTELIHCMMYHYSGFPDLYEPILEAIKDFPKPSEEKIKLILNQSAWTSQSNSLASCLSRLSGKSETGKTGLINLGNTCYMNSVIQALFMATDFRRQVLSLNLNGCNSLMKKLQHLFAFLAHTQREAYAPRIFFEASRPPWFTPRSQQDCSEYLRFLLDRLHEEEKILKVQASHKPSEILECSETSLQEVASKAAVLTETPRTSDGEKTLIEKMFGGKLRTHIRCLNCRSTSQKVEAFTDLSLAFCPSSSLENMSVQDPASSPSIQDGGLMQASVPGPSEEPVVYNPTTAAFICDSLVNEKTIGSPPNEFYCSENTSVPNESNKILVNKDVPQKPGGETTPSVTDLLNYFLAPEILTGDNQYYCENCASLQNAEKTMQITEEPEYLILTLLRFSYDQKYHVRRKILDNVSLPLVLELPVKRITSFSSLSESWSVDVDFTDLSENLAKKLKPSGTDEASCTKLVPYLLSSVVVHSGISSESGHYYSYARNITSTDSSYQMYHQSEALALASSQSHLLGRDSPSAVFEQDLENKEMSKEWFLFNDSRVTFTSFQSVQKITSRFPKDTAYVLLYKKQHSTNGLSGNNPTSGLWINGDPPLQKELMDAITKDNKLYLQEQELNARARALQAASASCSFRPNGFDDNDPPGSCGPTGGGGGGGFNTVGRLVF
Summary of the method: as §1

[4] = target: T3, USP39 (UniProt Q53GS9)
T3 sequence (whole entry): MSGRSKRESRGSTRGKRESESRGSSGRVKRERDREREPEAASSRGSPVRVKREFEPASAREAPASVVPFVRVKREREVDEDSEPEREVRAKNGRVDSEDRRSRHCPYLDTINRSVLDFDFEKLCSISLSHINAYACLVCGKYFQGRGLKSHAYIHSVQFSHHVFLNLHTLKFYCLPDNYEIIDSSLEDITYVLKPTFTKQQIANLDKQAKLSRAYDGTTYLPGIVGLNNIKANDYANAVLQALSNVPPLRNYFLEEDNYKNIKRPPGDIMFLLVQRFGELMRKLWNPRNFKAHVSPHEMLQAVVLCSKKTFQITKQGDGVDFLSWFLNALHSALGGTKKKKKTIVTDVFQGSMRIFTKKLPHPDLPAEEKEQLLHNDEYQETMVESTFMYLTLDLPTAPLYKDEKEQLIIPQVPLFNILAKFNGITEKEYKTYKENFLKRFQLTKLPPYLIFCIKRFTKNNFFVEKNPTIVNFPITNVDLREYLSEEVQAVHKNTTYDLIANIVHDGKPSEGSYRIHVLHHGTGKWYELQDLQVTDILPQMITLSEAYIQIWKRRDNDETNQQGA
Summary of the method: as §1

[5] = target: T4, USP4 (UniProt Q13107)
T4 sequence (whole entry): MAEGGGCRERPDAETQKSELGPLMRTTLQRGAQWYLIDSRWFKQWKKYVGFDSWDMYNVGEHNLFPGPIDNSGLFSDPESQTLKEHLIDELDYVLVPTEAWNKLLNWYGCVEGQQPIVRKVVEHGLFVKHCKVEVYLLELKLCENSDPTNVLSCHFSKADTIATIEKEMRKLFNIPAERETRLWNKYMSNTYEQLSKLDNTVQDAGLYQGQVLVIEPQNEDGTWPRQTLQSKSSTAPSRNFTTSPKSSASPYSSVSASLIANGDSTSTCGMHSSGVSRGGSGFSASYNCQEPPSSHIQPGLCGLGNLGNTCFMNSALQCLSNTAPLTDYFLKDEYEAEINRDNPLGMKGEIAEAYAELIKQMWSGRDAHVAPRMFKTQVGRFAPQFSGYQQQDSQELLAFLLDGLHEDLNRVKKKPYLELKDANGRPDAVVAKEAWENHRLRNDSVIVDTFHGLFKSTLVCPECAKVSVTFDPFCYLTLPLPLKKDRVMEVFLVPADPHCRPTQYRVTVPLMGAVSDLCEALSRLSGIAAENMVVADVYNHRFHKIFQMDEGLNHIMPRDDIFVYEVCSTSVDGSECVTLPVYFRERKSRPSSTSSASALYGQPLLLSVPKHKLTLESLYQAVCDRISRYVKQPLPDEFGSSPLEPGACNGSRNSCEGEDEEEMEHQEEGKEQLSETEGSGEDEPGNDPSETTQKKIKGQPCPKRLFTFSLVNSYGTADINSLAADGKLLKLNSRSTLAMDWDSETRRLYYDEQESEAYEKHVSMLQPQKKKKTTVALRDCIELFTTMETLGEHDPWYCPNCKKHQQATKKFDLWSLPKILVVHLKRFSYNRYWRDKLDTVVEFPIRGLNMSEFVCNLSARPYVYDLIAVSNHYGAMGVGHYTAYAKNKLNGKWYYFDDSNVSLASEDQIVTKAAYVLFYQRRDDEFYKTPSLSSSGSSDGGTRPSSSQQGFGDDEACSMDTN
Summary of the method: as §1

Measured: log2 ratio of Biotin-Ahx-Ub-VS probe labelling

Cc1nc(CNC(=O)CCl)c2ccccn12.Cl
inactive: [1] -0.0794 | [2] -0.09 | [3] -0.0607 | [4] 0.302 | [5] -0.0724
